Records with an inconclusive call do not appear. The source made the active and inactive calls. Calls follow the shape of the dose curve; as a rule, active = well fitted inhibition curve with a large enough effect in the signal ratio in the repeat runs (not every such curve was filed as active); inconclusive = weak or mixed curves, or effect the other way; inactive = no such curve, though single readings can be large or run the other way; the % refers to the signal ratio.
% is scaled to controls: 0 for no effect and ±100 for the full control effect.

Chain of Estrogen receptor beta (Homo sapiens) (Q92731 whole entry, looked up): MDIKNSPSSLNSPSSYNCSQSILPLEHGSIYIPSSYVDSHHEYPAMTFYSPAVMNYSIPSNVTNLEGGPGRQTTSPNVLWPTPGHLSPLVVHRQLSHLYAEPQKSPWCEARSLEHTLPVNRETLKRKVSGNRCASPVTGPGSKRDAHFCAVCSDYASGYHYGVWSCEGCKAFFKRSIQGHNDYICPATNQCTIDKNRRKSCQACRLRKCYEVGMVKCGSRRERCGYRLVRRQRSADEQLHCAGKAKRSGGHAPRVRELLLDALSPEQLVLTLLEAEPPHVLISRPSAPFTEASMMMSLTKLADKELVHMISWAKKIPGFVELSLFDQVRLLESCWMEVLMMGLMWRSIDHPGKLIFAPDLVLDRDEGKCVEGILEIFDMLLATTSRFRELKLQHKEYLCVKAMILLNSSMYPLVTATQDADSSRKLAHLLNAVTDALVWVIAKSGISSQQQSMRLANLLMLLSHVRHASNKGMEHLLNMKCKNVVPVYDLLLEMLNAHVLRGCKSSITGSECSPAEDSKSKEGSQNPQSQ

For the test, the target named is Estrogen receptor beta (Homo sapiens) (UniProt Q92731). Description: qHTS assay to identify small molecule antagonists of the estrogen receptor beta (ER-beta) signaling pathway (AID 1259378). To be noted: ER-beta-UAS-bla HEK293T, beta-lactamase FRET ratio, 16 h; series mostly up to 92.4 µM; activity, negative = inhibition: at the top concentration. From the text:
National Center for Advancing Translational Sciences [NCATS]
NIH Chemical Genomics Center [NCGC]
U.S. Environmental Protection Agency [EPA]
National Institutes of Environmental Health Sciences [NIEHS]
National Toxicology Program [NTP]
U.S. Food and Drug Administration [FDA]
Estrogen receptor (ER), a nuclear hormone receptor, plays an important role in development, metabolic homeostasis and reproduction. Two subtypes of ER, ER-alpha and ER-beta, have similar expression patterns with some uniqueness in both types. Endocrine disrupting chemicals (EDCs) and their interactions with steroid hormone receptors like ER causes disruption of normal endocrine function. To identify the compounds that inhibit ER signaling, an ER-beta-UAS-bla GripTite cell line (Life Technologies, Madison, WI, USA) containing a beta-lactamase reporter gene under the control of an UAS response element was used to screen Tox21 10K compound library.
Tox21 Assay Protocol Summary:
ER-beta-UAS-bla HEK293T cells were dispensed at 2,000 cells/4 uL of assay medium containing 2% charcoal stripped FBS per well into black wall/clear-bottom 1536-well plates using a Multidrop Combi (ThermoFisher Scientific, Waltham, MA) dispenser. After the assay plates were incubated at a 37C and 5% CO2 for 6 hr, 23 nL of compounds dissolved in DMSO, positive controls or DMSO only was transferred to the assay plate by a Pintool station (Kalypsys, San Diego, CA), followed by addition of 1 uL (1nM as final concentration) of 17-beta-estradiol (E2) in assay medium using a BioRAPTR FRD (Flying Reagent Dispenser, Aurora Discovery, San Diego, CA). The plates were incubated at 37C and 5% CO2 for 16 hr. Then 1 uL of LiveBLAzerTM B/G FRET substrate was added using a Flying Reagent Dispenser, the plates were incubated at room temperature for 2 hours, and fluorescence intensity was measured by an Envision plate reader (PerkinElmer, Shelton, CT).
A general note: Quantitative high-throughput screening tests each substance at several concentrations.
With `CCN(CC)c1ccccc1`, the outcome was inactive.

Turning to `NCCc1ccc(O)cc1`, the “activity, negative = inhibition” value is 17% [at 42.5 µM] (inactive).

With `c1ccc(OP(Oc2ccccc2)Oc2ccccc2)cc1`, the “activity, negative = inhibition” value was 5.93% (inactive).

With `COC(=O)c1ccccc1C(=O)OC`, the result was inactive.

Consider `O=[N+]([O-])c1ccccc1`, for which the outcome was inactive.

For the compound `O=Cc1cccc(Oc2ccccc2)c1`, the outcome was inactive.

Turning to `CN(N=O)c1ccccc1`, the result was inactive.

Take `Nc1ccccc1C(=O)O`: the “activity, negative = inhibition” value is 12.8% [at 42.5 µM] (inactive).

Turning to `CCOP(=S)(OCC)SCCSCC`, the outcome was inactive.

Consider `C[C@]12CC[C@H]3[C@@H](CC[C@@]45O[C@@H]4C(O)=C(C#N)C[C@]35C)[C@@H]1CC[C@@H]2O`, for which the “activity, negative = inhibition” value is -14.8% [at 42.5 µM] (inactive).

On to `CCC[N+](=O)[O-]`, for which the “activity, negative = inhibition” value is 6.29% (inactive).

For `CCCCCCCCCCCC#N`, the outcome was inactive.

In the case of `Clc1ccc(Cl)cc1`, the outcome was inactive.

Consider `Cc1cc(Cl)ccc1O`, for which the outcome was inactive.

Turning to `O=S(=O)(c1ccc(Cl)cc1)c1cc(Cl)c(Cl)cc1Cl`, the “activity, negative = inhibition” value is 3.59% (inactive).

Regarding `CCCCCCCCCl`, the “activity, negative = inhibition” value was 11.2% (inactive).

In the case of `Cc1ccc(N)cc1N`, the outcome was inactive.

In the case of `CC1C=[C-]C=C1.[C-]#[O+].[C-]#[O+].[C-]#[O+].[Mn]`, the result was inactive.

On to `CNC(=O)Oc1ccccc1OC(C)C`, for which the “activity, negative = inhibition” value was 28.5% (inactive).

In the case of `CC1OC(C)OC(C)O1` (stereo not given), the result was inactive.

Take `ClCCBr`: the result was inactive.

For `CCOP(=S)(OCC)Oc1cnc2ccccc2n1`, the “activity, negative = inhibition” value was 12% (inactive).

As for `CC(C)(C)OOC(C)(C)C`, the outcome was inactive.

In the case of `C1CC2OC2CC1C1CO1` (stereo not given), the outcome was inactive.

As to `COP(N)(=O)SC` (stereo not given), the result was inactive.

For the compound `O=NN1CCCC1`, the “activity, negative = inhibition” value is 1.13% (inactive).

For `O=c1n(Cl)c(=O)n(Cl)c(=O)n1Cl`, the outcome was inactive.

Regarding `O=C(NC(=O)c1c(F)cccc1F)Nc1cc(Cl)c(OC(F)(F)C(F)C(F)(F)F)cc1Cl` (stereo not given), the “activity, negative = inhibition” value was 0.555% [at 42.5 µM] (inactive).

`[O-][Cl+2]([O-])O`: the “activity, negative = inhibition” value was 4.6% (inactive).

Regarding `CCNc1nc(NC(C)(C)C)nc(SC)n1`, the “activity, negative = inhibition” value is -21.3% (inactive).

As for `O=c1[nH]c(=O)[nH]c(=O)[nH]1`, the result was inactive.

In the case of `CC(NC(C)(C)C)C(=O)c1cccc(Cl)c1` (stereo not given), the result was inactive.

Take `OC(O)C(Cl)(Cl)Cl`: the result was inactive.

Consider `C#CCN(C)[C@H](C)Cc1ccccc1`, for which the outcome was inactive.

Regarding `COC(=O)NC(=S)Nc1ccccc1NC(=S)NC(=O)OC`, the result was inactive.

For the compound `Cc1ccc([N+](=O)[O-])cc1C`, the outcome was inactive.

For the compound `CN(C)N=O`, the outcome was inactive.

Consider `CC(C)(C)OOC(=O)c1ccccc1`, for which the outcome was inactive.

For the compound `CCCCOC(=O)c1ccccc1C(=O)OCCCC`, the result was inactive.

`CCCCCOC(=O)c1ccccc1C(=O)OCCCCC`: the “activity, negative = inhibition” value was -4.58% (inactive).

The record behind these values is PubChem BioAssay (Tox21).
